Results taken from PubChem BioAssay (EPA / NIEHS).
Active and inactive are the calls of the source. The calls were made as follows: active = hit-call score of the fitted dose curve at least 0.9, where 1 is the maximum; inactive = score below 0.9.

Assays:
[1] = molecular target: Bile acid receptor (Homo sapiens) (UniProt Q96RI1); assay: ATG_IR1_CIS: Attagene CIS-FACTORIAL HepG2 Assay for human Nuclear Receptor Subfamily 1 Group H Member 4 (NR1H4), IR1 submotif (AID 2282946); conditions: IR1 reporter transcription, actives raise or lower the signal
Bile acid receptor (Homo sapiens), sequence (Q96RI1 whole entry, looked up): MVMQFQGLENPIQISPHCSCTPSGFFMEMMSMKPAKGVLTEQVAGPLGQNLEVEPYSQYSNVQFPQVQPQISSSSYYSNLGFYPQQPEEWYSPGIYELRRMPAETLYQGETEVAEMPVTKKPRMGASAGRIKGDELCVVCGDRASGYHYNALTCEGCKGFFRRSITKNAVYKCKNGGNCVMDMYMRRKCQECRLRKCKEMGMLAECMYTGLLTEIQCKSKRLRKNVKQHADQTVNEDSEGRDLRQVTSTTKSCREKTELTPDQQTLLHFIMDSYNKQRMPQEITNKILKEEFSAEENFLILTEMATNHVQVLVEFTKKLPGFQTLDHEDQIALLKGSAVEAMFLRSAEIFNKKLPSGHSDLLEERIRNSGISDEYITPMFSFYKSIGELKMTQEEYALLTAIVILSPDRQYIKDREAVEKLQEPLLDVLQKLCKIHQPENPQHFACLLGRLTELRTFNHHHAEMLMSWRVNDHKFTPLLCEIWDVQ
How it was run: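 Readout: reporter transcript levels by RT-PCR with fluorescent capillary electrophoresis, from HepG2 cells transiently transfected with multiplexed cis-regulated reporters and dosed 24 h. Gain- or loss-of-signal fitted versus DMSO negative control.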

[2] = ATG_ISRE_CIS: Attagene CIS-FACTORIAL HepG2 Assay for human Interferon Regulatory Factor 1 (IRF1) binding to an Interferon-Stimulated Response Element (ISRE) (AID 2282948); conditions: HepG2 ISRE cis-reporter (Attagene), mRNA transcription readout; actives raise or lower the signal
How it was run: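 Signal reflects induction or loss of ISRE-linked reporter mRNA in transiently transfected HepG2 cells after a 24 h treatment, detected by fluorescent RT-PCR fragments on capillary electrophoresis and normalised to DMSO.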

[3] = ATG_M_06_CIS: Attagene CIS-FACTORIAL HepG2 Assay for M06 Transcription Factor (Internal Marker) (AID 2282950); conditions: HepG2 Attagene CIS-FACTORIAL M06 internal marker reporter; actives raise or lower the signal
How it was run: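 Steps: transfect HepG2 with multiplexed cis-element reporter constructs; dose chemical 24 h; extract RNA with DNase treatment; reverse-transcribe, PCR-amplify, 6-FAM label, HpaI digest; separate fragments by capillary electrophoresis. Activity fitted both directions versus DMSO.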

[4] = molecular target: Hypoxia-inducible factor 1-alpha (Homo sapiens) (UniProt Q16665); assay: ATG_HIF1a_CIS: Attagene CIS-FACTORIAL HepG2 Assay for human Hypoxia Inducible Factor 1 (HIF1A) (AID 2282951); conditions: HepG2 Attagene cis-factorial HIF1a reporter transcription; actives raise or lower the signal
Hypoxia-inducible factor 1-alpha (Homo sapiens), sequence (Q16665 whole entry, looked up): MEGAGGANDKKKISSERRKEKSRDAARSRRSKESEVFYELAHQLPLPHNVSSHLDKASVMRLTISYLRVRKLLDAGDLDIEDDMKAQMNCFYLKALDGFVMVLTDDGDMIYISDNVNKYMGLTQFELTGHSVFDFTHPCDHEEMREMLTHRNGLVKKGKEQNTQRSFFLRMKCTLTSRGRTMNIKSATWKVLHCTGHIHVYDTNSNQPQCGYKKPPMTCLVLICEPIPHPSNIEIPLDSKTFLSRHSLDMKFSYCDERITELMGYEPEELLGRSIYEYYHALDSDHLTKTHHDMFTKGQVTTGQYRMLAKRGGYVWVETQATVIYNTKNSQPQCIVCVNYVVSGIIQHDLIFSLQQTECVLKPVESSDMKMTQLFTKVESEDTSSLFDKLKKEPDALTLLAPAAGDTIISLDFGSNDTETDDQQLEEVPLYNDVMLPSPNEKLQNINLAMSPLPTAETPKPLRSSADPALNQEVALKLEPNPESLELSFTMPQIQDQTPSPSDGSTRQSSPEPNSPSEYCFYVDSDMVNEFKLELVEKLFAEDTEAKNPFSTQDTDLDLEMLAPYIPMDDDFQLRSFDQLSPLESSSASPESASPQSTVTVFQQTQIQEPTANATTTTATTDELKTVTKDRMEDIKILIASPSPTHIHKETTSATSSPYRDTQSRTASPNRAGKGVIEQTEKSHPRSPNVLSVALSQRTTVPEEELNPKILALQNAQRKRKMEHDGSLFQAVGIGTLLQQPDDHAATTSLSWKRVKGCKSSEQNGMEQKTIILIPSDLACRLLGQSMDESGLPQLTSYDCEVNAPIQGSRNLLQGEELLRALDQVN
How it was run: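 Cis-element reporter constructs were transiently transfected into HepG2 cells, which were treated for 24 h; reporter RNA was reverse-transcribed, amplified, labelled and resolved by capillary electrophoresis.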

[5] = molecular target: Hepatocyte nuclear factor 6 (Homo sapiens) (UniProt Q9UBC0); assay: ATG_HNF6_CIS: Attagene CIS-FACTORIAL HepG2 Assay for human Hepatocyte Nuclear Factor 6 (HNF6) (AID 2282952); conditions: HepG2 Attagene cis-factorial HNF6 reporter transcription; actives raise or lower the signal
Hepatocyte nuclear factor 6 (Homo sapiens), sequence (Q9UBC0 whole entry, looked up): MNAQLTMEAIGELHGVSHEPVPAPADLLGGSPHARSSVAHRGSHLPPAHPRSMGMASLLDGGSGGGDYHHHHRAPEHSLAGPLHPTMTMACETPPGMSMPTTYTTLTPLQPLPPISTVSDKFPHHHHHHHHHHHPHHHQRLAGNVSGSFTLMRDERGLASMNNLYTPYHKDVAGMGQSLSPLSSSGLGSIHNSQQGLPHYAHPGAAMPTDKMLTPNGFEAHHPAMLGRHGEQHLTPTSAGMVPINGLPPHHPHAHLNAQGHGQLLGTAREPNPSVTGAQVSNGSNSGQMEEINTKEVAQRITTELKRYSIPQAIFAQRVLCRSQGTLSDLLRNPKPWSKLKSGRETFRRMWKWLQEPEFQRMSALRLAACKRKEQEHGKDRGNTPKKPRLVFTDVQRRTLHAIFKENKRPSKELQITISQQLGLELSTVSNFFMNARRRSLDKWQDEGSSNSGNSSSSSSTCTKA
How it was run: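 Activity values derive from bidirectional fitting against DMSO of reporter mRNA levels, measured by capillary electrophoresis of labelled RT-PCR products from HepG2 cells exposed 24 h.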

[6] = ATG_PBREM_CIS: Attagene CIS-FACTORIAL HepG2 Assay for human Phenobarbital-responsive Enhancer Module (PBREM) (AID 2282955); conditions: HepG2 PBREM cis-reporter, Attagene multiplexed transcription; actives raise or lower the signal
How it was run: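 Multiplexed cis-reporter readout in human hepatoma HepG2 cells; PBREM-regulated transcript quantified after 24 h exposure by fluorescent RT-PCR fragment analysis. Signal changes up or down fitted relative to DMSO.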

[7] = molecular target: Paired box protein Pax-6 (Homo sapiens) (UniProt P26367); assay: ATG_Pax6_CIS: Attagene CIS-FACTORIAL HepG2 Assay for human Paired Box 6 (PAX6) (AID 2282956); conditions: HepG2 CIS-FACTORIAL PAX6 reporter transcription, RNA readout; actives raise or lower the signal
Paired box protein Pax-6 (Homo sapiens), sequence (P26367 whole entry, looked up): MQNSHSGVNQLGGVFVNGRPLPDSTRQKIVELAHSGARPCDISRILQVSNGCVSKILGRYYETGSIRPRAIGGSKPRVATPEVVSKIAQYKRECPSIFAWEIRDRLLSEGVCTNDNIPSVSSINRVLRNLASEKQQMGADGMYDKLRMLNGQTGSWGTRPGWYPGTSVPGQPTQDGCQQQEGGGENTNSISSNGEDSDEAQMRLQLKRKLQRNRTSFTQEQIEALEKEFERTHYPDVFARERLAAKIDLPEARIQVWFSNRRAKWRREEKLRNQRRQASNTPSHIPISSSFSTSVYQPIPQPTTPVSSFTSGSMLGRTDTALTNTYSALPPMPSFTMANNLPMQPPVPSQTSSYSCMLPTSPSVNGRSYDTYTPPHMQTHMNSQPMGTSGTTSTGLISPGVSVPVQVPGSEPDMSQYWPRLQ
How it was run: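 Values derive from bidirectional curve fitting of reporter mRNA signal relative to DMSO. HepG2 cells bearing transfected cis-regulated MRTUs were exposed for 24 h; transcripts were read by RT-PCR and capillary electrophoresis.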

[8] = ATG_PXRE_CIS: Attagene CIS-FACTORIAL HepG2 Assay for human Pregnane X Receptor Element (PXRE) (AID 2282957); conditions: HepG2 Attagene CIS-FACTORIAL PXRE reporter, mRNA; actives raise or lower the signal
How it was run: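 Fluorescent capillary electrophoresis of amplified reporter cDNA gave the signal, collected 24 h after dosing HepG2 cells that held transfected cis-element reporter constructs.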

[9] = ATG_RORE_CIS: Attagene CIS-FACTORIAL HepG2 Assay for human RAR-related Orphan Receptor Element (RORE) (AID 2282959); conditions: HepG2 Attagene cis-factorial RORE reporter, mRNA; actives raise or lower the signal
How it was run: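 Transfect HepG2 with MRTUs; treat 24 h; extract RNA; RT with oligo(dT); PCR with reporter-specific primers; 6-FAM primer extension; HpaI digest 2 h at 37 C; capillary electrophoresis. Fit vs DMSO, bidirectional.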

[10] = ATG_Sox_CIS: Attagene CIS-FACTORIAL HepG2 Assay for human SRY-box transcription factor (SOX) (AID 2282960); conditions: HepG2 Attagene cis-factorial SOX reporter, mRNA; actives raise or lower the signal
How it was run: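 Fluorescence-labelled cDNA fragments from reporter transcripts, sized by CE, give the signal. Cells: HepG2, transiently transfected with cis-regulated reporter units. Exposure 24 h; DMSO negative control; bidirectional curve fitting.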

[11] = molecular target: Transcription factor Sp1 (Homo sapiens) (UniProt P08047); assay: ATG_Sp1_CIS: Attagene CIS-FACTORIAL HepG2 Assay for human Specificity Protein 1 (Sp1) (AID 2282961); conditions: HepG2 Sp1 cis-reporter transcription, actives raise or lower the signal
Transcription factor Sp1 (Homo sapiens), sequence (P08047 whole entry, looked up): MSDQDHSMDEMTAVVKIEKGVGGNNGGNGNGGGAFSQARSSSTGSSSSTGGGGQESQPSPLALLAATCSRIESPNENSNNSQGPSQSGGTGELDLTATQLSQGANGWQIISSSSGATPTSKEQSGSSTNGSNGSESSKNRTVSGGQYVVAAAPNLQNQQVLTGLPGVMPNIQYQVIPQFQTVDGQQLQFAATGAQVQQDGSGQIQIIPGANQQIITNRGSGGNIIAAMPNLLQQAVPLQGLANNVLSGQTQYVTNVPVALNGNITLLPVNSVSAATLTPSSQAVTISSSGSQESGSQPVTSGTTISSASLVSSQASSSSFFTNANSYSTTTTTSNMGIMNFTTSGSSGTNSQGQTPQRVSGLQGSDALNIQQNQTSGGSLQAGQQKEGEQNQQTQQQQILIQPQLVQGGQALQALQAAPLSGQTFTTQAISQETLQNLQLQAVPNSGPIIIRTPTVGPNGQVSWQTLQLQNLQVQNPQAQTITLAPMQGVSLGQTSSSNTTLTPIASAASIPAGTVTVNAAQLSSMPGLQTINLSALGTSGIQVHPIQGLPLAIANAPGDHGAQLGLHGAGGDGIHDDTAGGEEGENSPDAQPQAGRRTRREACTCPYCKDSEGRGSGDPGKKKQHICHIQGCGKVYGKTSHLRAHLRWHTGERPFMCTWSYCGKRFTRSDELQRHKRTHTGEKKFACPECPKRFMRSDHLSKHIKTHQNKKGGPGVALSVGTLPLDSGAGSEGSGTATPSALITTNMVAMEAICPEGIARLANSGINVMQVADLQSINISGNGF
How it was run: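 Chemicals are dosed onto HepG2 cells transfected with multiple cis-promoter reporter constructs, and after 24 h reporter RNA is reverse-transcribed, PCR-amplified and resolved by capillary electrophoresis for fluorescence quantitation; activity is scored up or down against DMSO.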

[12] = ATG_SREBP_CIS: Attagene CIS-FACTORIAL HepG2 Assay for human Sterol Regulatory Element Binding (SREBP) (AID 2282962); conditions: HepG2 Attagene cis-factorial SREBP reporter, mRNA; actives raise or lower the signal
How it was run: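 Values derive from bidirectional curve fitting with DMSO as baseline. The underlying measurement is reporter mRNA from cis-element-regulated units in transiently transfected HepG2, quantified by RT-PCR and capillary electrophoresis after 24 h exposure.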

[13] = molecular target: Signal transducer and activator of transcription 3 (Homo sapiens) (UniProt P40763); assay: ATG_STAT3_CIS: Attagene CIS-FACTORIAL HepG2 Assay for human Signal Transducer and Activator of Transcription 3 (STAT3) (AID 2282963); conditions: HepG2, Attagene cis-factorial STAT3 reporter transcription; actives raise or lower the signal
Signal transducer and activator of transcription 3 (Homo sapiens), sequence (P40763 whole entry, looked up): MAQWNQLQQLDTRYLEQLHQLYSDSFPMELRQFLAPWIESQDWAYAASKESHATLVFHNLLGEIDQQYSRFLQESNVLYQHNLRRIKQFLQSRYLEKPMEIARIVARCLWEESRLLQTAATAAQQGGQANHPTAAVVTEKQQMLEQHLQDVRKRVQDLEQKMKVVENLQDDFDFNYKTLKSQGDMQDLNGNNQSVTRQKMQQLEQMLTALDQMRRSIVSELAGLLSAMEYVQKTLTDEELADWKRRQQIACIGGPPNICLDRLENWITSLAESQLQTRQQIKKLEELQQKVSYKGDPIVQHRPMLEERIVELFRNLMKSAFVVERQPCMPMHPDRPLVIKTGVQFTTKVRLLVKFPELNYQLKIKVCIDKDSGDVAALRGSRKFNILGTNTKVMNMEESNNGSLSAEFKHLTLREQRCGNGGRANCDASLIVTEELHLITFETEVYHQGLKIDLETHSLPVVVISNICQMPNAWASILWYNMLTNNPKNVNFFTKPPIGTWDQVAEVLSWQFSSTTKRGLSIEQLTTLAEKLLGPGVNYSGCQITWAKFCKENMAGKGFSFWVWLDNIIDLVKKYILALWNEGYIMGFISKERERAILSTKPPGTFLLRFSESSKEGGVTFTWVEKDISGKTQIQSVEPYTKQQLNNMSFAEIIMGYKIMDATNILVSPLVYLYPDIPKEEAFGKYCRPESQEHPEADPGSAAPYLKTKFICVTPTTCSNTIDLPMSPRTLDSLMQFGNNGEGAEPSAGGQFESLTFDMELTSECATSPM
How it was run: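 HepG2, MRTU-transfected, 24 h dosing. RNA → RT → PCR → FAM label → HpaI → CE. Bidirectional fit vs DMSO.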

[14] = ATG_TA_CIS: Attagene CIS-FACTORIAL HepG2 Assay for human TA Basal Promoter (AID 2282964); conditions: HepG2 Attagene CIS-factorial TA basal promoter reporter; actives raise or lower the signal
How it was run: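 Steps: transfect HepG2 with MRTUs; dose 24 h; isolate RNA, DNase-treat, reverse-transcribe; PCR and FAM-label reporter cDNA; digest with HpaI 2h at 37 C; run capillary electrophoresis. Activity fitted both directions against DMSO.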

[15] = ATG_TCF_b_cat_CIS: Attagene CIS-FACTORIAL HepG2 Assay for human T-Cell-Factor with beta-catenin (TCF/b-cat) (AID 2282965); conditions: HepG2 TCF/beta-catenin cis-reporter transcription, actives raise or lower the signal
How it was run: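 Using capillary electrophoresis as the read-out, labelled reporter cDNA fragments from transiently transfected HepG2 were sized and quantified. Exposure lasted 24 hours; activity in either direction was referenced to DMSO.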

[16] = ATG_GRE_CIS: Attagene CIS-FACTORIAL HepG2 Assay for human Glucocorticoid Response Elements (GRE) (AID 2282947); conditions: HepG2 GRE cis-reporter, Attagene multiplex mRNA; actives raise or lower the signal
How it was run: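 Cells (HepG2) bearing transfected cis-promoter reporter transcription units were treated with chemical for 24 hours. Reporter mRNA was measured via RT-PCR with capillary electrophoresis, and activity was fitted in both directions relative to DMSO.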

[17] = ATG_M_32_CIS: Attagene CIS-FACTORIAL HepG2 Assay for M32 Transcription Factor (Internal Marker) (AID 2282949); conditions: HepG2 Attagene cis-factorial M32 reporter, mRNA; actives raise or lower the signal;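 also: background control marker of the multiplexed CIS panel rather than a real target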
How it was run: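 HepG2 transfectants (cis-regulated reporter transcription units) dosed 24 h. Reporter mRNA by RT-PCR plus CE, analysed as gain or loss relative to DMSO.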

[18] = molecular target: Heat shock factor protein 1 (Homo sapiens) (UniProt Q00613); assay: ATG_HSE_CIS: Attagene CIS-FACTORIAL HepG2 Assay for human Heat Shock Transcription Factor 1 (HSE) (AID 2282953); conditions: HepG2 HSE cis-reporter, Attagene RNA transcription; actives raise or lower the signal
Heat shock factor protein 1 (Homo sapiens), sequence (Q00613 whole entry, looked up, the tested form may be a part): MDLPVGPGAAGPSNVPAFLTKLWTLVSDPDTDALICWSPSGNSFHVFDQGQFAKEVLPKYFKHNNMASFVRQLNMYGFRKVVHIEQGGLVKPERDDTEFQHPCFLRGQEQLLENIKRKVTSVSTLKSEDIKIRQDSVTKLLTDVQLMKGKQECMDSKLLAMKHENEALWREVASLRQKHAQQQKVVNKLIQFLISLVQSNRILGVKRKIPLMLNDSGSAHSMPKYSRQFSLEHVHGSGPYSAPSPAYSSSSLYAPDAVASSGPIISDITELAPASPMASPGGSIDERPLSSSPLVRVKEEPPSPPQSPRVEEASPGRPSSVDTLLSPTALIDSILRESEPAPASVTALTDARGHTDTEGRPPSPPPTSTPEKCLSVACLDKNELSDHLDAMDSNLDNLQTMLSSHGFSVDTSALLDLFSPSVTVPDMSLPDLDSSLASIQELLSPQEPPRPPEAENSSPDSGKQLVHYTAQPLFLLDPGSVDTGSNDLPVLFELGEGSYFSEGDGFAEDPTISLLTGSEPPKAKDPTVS
How it was run: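 Cells were transfected with cis-element-driven reporter constructs, dosed for 24 h, then total RNA was reverse-transcribed and reporter cDNA amplified, FAM-labelled and digested with HpaI. Fragments were resolved by capillary electrophoresis; gain or loss was fitted against DMSO.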

[19] = ATG_MRE_CIS: Attagene CIS-FACTORIAL HepG2 Assay for human Metal Responsive Element (MRE) (AID 2282954); conditions: HepG2 MRE cis-reporter transcription, Attagene multiplex; actives raise or lower the signal
How it was run: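 Cells were transfected with cis-promoter reporter transcription units, then dosed for 24 h. RNA was reverse-transcribed, amplified, fluorescently labelled and resolved by capillary electrophoresis, and activity was fitted in both directions relative to DMSO.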

[20] = ATG_PPRE_CIS: Attagene CIS-FACTORIAL HepG2 Assay for human Peroxisome Proliferator-activated Response Element (PPRE) (AID 2282958); conditions: HepG2 PPRE cis-element reporter, Attagene transcription factor profiling; actives raise or lower the signal
How it was run: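 DMSO served as negative control and baseline for bidirectional curve fitting. Signal came from PPRE-regulated reporter mRNA in HepG2 cells, measured 24 h post-dosing by RT-PCR, 6-FAM primer extension and capillary electrophoresis.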

Measured: AC50

c1cc(N(CC2CO2)CC2CO2)ccc1OCC1CO1 (stereo not given)
inactive: [1] | [3] | [5] | [6] | [8] | [13] | [14]
active: [2] 74.4 µM | [4] 39.6 µM | [7] 46.4 µM | [9] 80.6 µM | [10] 58.5 µM | [11] 56.9 µM | [12] 68.3 µM | [15] 12.6 µM

OC1CCCC1
active: [8] 48.8 µM
not listed: [1]
inactive: all other assays above

O=C(Cl)c1cc(C(=O)Cl)cc(C(=O)Cl)c1
active: [1] 153 µM | [8] 47.6 µM | [20] 100 µM
not listed: [5] | [6] | [9] | [15] | [16] | [18]
inactive: all other assays above

CC(=O)CC(N)=O
active: [8] 0.0836 µM
not listed: [2] | [6] | [16]
inactive: all other assays above

O=C1CCCCCN1SSN1CCCCCC1=O
inactive: [1] | [3] | [5] | [6] | [20] | [9] | [13] | [15]
active: [2] 167 µM | [19] 165 µM | [7] 156 µM | [10] 183 µM | [11] 167 µM | [12] 161 µM

CCC(Cc1ccccc1)(C(=O)c1ccc(N2CCOCC2)cc1)N(C)C (stereo not given)
active: [4] 22.9 µM | [18] 65.9 µM | [7] 42 µM | [8] 1.7 µM | [9] 21.4 µM | [14] 30.2 µM | [15] 49.8 µM
inactive: [1] | [3] | [5] | [20] | [10] | [12] | [13]

CCCOCCOCCOCCO
not listed: [6] | [16] | [17]
inactive: all other assays above

NC(=O)N=NC(N)=O
not listed: [8] | [16] | [18]
inactive: all other assays above

CCCCCCCCCCC=CC#N
active: [8] 27.5 µM
not listed: [2] | [4] | [9] | [14] | [16] | [18]
inactive: all other assays above

COCc1c(C(C)C)nc(C(C)C)c(/C=C/[C@@H](O)C[C@@H](O)CC(=O)O)c1-c1ccc(F)cc1
active: [19] 12.4 µM | [20] 1.67 µM
not listed: [1] | [8] | [9] | [15]
inactive: all other assays above

CC(C)CC(O)Cc1ccccc1 (stereo not given)
not listed: [1] | [8]
inactive: all other assays above

O=C1CCCN1CCO
not listed: [1] | [8]
inactive: all other assays above

COc1c2ccoc2cc2oc(=O)ccc12
active: [8] 26.9 µM
not listed: [1] | [20]
inactive: all other assays above

NCCCN1CCN(CCCN)CC1
active: [8] 53.7 µM
not listed: [1] | [9] | [15] | [20]
inactive: all other assays above

O=C(Nc1ccccc1SSc1ccccc1NC(=O)c1ccccc1)c1ccccc1
active: [18] 47.1 µM | [8] 4.44 µM | [9] 2.56 µM
not listed: [1] | [11] | [20]
inactive: all other assays above

COc1ccc(C(Cl)=C(c2ccc(OC)cc2)c2ccc(OC)cc2)cc1
active: [8] 2.54 µM
not listed: [1] | [20]
inactive: all other assays above

CC(C)(C)C1CCCCC1=O (stereo not given)
active: [8] 76.6 µM
not listed: [1] | [20]
inactive: all other assays above
